Test [1] deals with human RAR-related Orphan Receptor beta (RORb), RORB (gene 6096) (UniProt Q92753). Briefly: ATG_RORb_TRANS: Attagene TRANS-FACTORIAL HepG2 Assay for human RAR-related Orphan Receptor beta (RORb) (AID 2283010; active = hit-call score of the fitted dose curve at least 0.9, where 1 is the maximum). The gist of the method: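 HepG2 cells transiently transfected with GAL4-UAS reporter units expressing chimeric NR-Gal4 protein; reporter mRNA measured 24 h after dosing by RT-PCR, 6-FAM labelling and capillary electrophoresis. Gain-of-signal fitted relative to DMSO baseline.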
Chain of human RAR-related Orphan Receptor beta (RORb), RORB (gene 6096) (Q92753 whole entry, looked up, the tested form may be a part): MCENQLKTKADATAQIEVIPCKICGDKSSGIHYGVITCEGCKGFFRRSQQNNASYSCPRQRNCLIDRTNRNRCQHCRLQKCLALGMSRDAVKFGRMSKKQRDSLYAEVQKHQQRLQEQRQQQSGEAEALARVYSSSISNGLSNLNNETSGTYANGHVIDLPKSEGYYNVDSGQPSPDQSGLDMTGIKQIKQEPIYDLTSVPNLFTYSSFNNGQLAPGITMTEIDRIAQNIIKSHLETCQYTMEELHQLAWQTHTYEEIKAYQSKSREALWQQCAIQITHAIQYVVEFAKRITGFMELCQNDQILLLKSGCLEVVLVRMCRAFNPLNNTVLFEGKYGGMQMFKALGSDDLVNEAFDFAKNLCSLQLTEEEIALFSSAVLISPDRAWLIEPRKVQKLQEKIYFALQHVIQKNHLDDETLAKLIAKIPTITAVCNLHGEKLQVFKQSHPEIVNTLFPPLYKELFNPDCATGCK

Test [2] concerns the target human Retinoid X Receptor beta (RXRb), RXRB (gene 6257) (UniProt P28702). Briefly: ATG_RXRb_TRANS: Attagene TRANS-FACTORIAL HepG2 Assay for human Retinoid X Receptor beta (RXRb) (AID 2283013; active = hit-call score of the fitted dose curve at least 0.9, where 1 is the maximum). The gist of the method: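 HepG2 cells were transiently transfected with multiplexed GAL4-UAS reporters and a chimeric RXRb-Gal4 construct, then exposed for 24 h. Reporter mRNA was quantified by RT-PCR, FAM labeling, HpaI digestion and capillary electrophoresis; gain of signal was scored against DMSO.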

The target of test [3] is human Thyroid Receptor alpha (THRa1), THRA (gene 7067) (UniProt P10827). Briefly: ATG_THRa1_TRANS: Attagene TRANS-FACTORIAL HepG2 Assay for human Thyroid Receptor alpha (THRa1) (AID 2283014; active = hit-call score of the fitted dose curve at least 0.9, where 1 is the maximum). An outline of the steps:
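HepG2 cells transiently transfected with multiplexed GAL4-UAS reporter units for exogenous chimeric THRa1-Gal4; reporter mRNA measured 24 h after dosing by RT-PCR, 6-FAM labelling, HpaI digestion and capillary electrophoresis. Gain-of-signal fitted versus DMSO baseline.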

Test [4] addresses human RAR-related Orphan Receptor gamma (RORg), RORC (gene 6097) (UniProt P51449). As to the kind of experiment: ATG_RORg_TRANS: Attagene TRANS-FACTORIAL HepG2 Assay for human RAR-related Orphan Receptor gamma (RORg) (AID 2283011; active = hit-call score of the fitted dose curve at least 0.9, where 1 is the maximum). An outline of the steps:
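Readout: reporter transcript induction (RT-PCR, fluorescent primer extension, capillary electrophoresis) after 24 h compound exposure of transiently transfected HepG2 cells carrying a RORg-Gal4 chimera and GAL4-UAS reporters; DMSO served as baseline, with increasing signal fitted.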

Test [5] has as its target Retinoic acid receptor RXR-alpha (Homo sapiens) (UniProt P19793). Briefly: ATG_RXRa_TRANS: Attagene TRANS-FACTORIAL HepG2 Assay for human Retinoid X Receptor alpha (RXRa) (AID 2283012; active = hit-call score of the fitted dose curve at least 0.9, where 1 is the maximum). The gist of the method:
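HepG2 cells transiently transfected with GAL4-UAS reporter units and chimeric RXRa-Gal4 protein, treated 24 h. Reporter mRNA measured by RT-PCR, fluorescent labelling, HpaI digestion and capillary electrophoresis. Induction fitted against DMSO.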

Read-out in test [6]: E-selectin (Homo sapiens) (UniProt P16581)
Briefly: BSK_3C_Eselectin: BioMAP Diversity Plus: 3C Assay for Eselectin Biomarker Activity (AID 2283015).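 For outcome: cell surface E-selectin protein quantified by ELISA 24 h after dosing.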 Conditions: primary human endothelial cells (HUVEC); actives raise or lower the signal. An outline of the steps:
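Primary human umbilical vein endothelial cells (3C system) were dosed with chemical and cell-surface E-selectin measured by ELISA 24 h later. Bidirectional curve fitting used DMSO as negative control and baseline.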

Read-out in test [7]: Interleukin-1 alpha (IL1a), IL1A (gene 3552)
As to the kind of experiment: BSK_BE3C_IL1a: BioMAP Diversity Plus: BE3C Assay for Interleukin-1 alpha (IL1a) Biomarker Activity (AID 2283016). The settings on record: primary human bronchial epithelial cells; actives raise or lower the signal. An outline of the steps:
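Human primary bronchial epithelial cells, 24 h chemical exposure; IL-1a quantified by ELISA, fitted bidirectionally against DMSO. Cytotoxicity assessed in parallel by SRB total-protein staining at the time of measurement.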

Read-out in test [8]: Monocyte Chemoattractant Protein-1 (MCP1), CCL2 (gene 6347)
Briefly: BSK_3C_MCP1: BioMAP Diversity Plus: 3C Assay for Monocyte Chemoattractant Protein-1 (MCP1) Biomarker Activity (AID 2283017). The settings on record: primary human endothelial cells (HUVEC); actives raise or lower the signal. An outline of the steps:
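Primary human umbilical vein endothelial cells (3C system) were exposed to test chemical for 24 h, after which MCP-1 was quantified by ELISA. Activity was fitted bidirectionally against DMSO as negative control and baseline.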

Read-out in test [9]: Monocyte Chemoattractant Protein-1 (MCP1), CCL2 (gene 6347)
As to the kind of experiment: BSK_4H_MCP1: BioMAP Diversity Plus: 4H Assay for Monocyte Chemoattractant Protein-1 (MCP1) Biomarker Activity (AID 2283018). Conditions: primary human endothelial cells (HUVEC); actives raise or lower the signal. The gist of the method: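 Human umbilical vein endothelial cells (4H system) exposed to chemicals for 24 h in 96-well format. MCP-1 measured by ELISA; bidirectional fitting against DMSO, with SRB total-protein staining in parallel cultures for cytotoxicity.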

Read-out in test [10]: Human Leukocyte Antigen - DR isotype (HLADR), HLA-DRA (gene 3122)
Briefly: BSK_3C_HLADR: BioMAP Diversity Plus: 3C Assay for Human Leukocyte Antigen - DR isotype (HLADR) Biomarker Activity (AID 2283019).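 For outcome: ELISA of cell-surface HLA-DR on HUVEC 24 h after dosing.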 Conditions: primary human endothelial cells (HUVEC); actives raise or lower the signal. An outline of the steps:
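Primary human umbilical vein endothelial cells (3C system) were dosed with compound and cell-surface HLA-DR was quantified by ELISA at 24 h. Activity was fitted bidirectionally against DMSO as negative control and baseline.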

Where “and” joins values, the source holds several entries; their conditions need not be identical. Identical values can stand only once. Inconclusive results are not listed. Calls of active or inactive are those of the source. Rule for the calls, unless noted: active = hit-call score of the fitted dose curve at least 0.9, where 1 is the maximum; inactive = score below 0.9.

Chain of human RAR-related Orphan Receptor gamma (RORg), RORC (gene 6097) (P51449 whole entry, looked up, the tested form may be a part): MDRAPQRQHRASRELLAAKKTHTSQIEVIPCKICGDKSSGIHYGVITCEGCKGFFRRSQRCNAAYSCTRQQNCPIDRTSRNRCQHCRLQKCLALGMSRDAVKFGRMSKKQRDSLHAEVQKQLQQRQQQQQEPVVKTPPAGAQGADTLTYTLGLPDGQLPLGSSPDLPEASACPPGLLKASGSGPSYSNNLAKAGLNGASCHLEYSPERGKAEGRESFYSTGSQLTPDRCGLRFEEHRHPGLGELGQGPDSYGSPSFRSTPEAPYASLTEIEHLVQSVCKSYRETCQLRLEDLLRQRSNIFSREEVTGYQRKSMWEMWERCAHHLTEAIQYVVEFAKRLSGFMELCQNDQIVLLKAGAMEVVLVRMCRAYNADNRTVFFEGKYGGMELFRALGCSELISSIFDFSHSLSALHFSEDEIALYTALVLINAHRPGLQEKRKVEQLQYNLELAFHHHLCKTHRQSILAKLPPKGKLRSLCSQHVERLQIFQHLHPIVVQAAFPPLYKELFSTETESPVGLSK
Chain of human Thyroid Receptor alpha (THRa1), THRA (gene 7067) (P10827 whole entry, looked up, the tested form may be a part): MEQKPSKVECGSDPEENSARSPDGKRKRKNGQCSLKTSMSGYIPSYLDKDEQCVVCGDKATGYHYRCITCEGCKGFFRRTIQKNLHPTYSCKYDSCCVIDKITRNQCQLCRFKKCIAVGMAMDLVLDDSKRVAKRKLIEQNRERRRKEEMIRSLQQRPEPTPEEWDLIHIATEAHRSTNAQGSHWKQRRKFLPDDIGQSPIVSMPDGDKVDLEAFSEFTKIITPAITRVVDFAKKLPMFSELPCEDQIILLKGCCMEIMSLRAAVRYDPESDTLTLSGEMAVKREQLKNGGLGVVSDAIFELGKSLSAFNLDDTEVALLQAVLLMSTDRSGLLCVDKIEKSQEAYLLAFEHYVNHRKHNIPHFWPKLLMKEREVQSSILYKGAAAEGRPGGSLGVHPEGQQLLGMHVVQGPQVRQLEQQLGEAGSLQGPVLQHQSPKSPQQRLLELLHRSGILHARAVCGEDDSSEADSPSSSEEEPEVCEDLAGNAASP
Chain of Retinoic acid receptor RXR-alpha (Homo sapiens) (P19793 whole entry, looked up, the tested form may be a part): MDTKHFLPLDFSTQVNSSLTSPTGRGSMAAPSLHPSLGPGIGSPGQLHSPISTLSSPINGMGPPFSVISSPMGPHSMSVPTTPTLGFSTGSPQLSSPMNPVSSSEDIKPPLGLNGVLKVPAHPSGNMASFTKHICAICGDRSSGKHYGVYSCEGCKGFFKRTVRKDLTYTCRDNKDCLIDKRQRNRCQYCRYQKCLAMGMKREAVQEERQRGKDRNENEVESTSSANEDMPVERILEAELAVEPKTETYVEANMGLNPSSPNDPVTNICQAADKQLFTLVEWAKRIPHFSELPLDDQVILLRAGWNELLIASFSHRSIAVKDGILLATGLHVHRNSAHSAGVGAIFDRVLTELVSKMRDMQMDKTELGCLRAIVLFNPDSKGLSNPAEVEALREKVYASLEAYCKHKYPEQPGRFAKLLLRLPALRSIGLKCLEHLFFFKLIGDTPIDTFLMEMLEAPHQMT
Chain of human Retinoid X Receptor beta (RXRb), RXRB (gene 6257) (P28702 whole entry, looked up, the tested form may be a part): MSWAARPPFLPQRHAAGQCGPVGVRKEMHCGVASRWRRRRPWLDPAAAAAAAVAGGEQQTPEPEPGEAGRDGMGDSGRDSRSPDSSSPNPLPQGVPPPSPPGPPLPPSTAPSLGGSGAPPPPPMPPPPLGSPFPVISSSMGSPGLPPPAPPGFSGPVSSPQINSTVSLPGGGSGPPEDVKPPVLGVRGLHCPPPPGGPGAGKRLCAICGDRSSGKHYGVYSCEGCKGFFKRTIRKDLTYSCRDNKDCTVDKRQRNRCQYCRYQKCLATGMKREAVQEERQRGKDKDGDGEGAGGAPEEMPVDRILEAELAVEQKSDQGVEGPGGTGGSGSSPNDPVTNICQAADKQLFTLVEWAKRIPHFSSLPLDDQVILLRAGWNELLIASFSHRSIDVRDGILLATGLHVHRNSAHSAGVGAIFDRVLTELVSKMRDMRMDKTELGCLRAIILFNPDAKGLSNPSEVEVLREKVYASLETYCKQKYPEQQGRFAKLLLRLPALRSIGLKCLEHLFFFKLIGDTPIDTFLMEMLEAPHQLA
Chain of E-selectin (Homo sapiens) (P16581 whole entry, looked up): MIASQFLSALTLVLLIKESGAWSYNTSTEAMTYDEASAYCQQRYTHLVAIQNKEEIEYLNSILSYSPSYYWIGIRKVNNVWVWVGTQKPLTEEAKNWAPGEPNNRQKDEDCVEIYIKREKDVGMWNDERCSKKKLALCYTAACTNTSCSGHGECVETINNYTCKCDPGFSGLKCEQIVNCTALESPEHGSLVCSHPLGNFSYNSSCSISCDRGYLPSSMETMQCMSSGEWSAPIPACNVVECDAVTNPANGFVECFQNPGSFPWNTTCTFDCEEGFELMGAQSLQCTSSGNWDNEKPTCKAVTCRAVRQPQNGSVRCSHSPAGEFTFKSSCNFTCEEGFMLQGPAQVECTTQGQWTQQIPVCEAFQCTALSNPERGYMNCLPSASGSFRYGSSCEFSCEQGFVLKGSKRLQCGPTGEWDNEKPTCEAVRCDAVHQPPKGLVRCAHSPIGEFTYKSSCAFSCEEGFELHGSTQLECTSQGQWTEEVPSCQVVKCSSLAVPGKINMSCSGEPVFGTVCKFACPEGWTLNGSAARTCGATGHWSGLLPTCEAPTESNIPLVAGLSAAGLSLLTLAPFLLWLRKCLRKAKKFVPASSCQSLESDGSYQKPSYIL

`CCCCCCCCCCCCCCCCC`: the compound was classed as inactive in test [1] and in [2].
Consider `CCOCN(C(=O)CS(=O)(=O)O)c1c(C)cccc1CC`, for which the compound was classed as inactive in test [1] and in test [3].
On to `NCC(F)(F)C(F)(F)C(F)(F)C(F)(F)C(F)(F)C(F)(F)F`, for which the result in test [4], in [5], in [2], in [6], in test [7] and in test [8] was inactive. Moreover, the result in [9] and in test [10] was inactive.
For the compound `CN1CN(C)CN(C)C1`, the compound was classed as inactive in test [4] and in test [5].
As to `C[Si](C)O[Si](C)C`, the call in test [4] and in test [5] was inactive.
Consider `CC(C)(C)C(=O)C1C(=O)c2ccccc2C1=O`, for which the result in [4], in [5] and in [3] was inactive.
In the case of `CSc1ccc(Cl)cc1`, the compound was called inactive in test [1] and in test [3].
As for `CC(=O)CCC(C)C`, the result in test [4] was inactive.
As to `CCCCCCCC/C=C\CCCCCCCC(=O)N(C)CC(=O)O`, the compound was called inactive in test [4], in test [5] and in test [3].
Consider `NC(=O)C(F)(F)C(F)(F)C(F)(F)C(F)(F)C(F)(F)C(F)(F)C(F)(F)F`, for which the compound was classed as inactive in test [1], in [2], in test [3], in [6], in test [7] and in [8]. Besides, the result in test [9] and in test [10] was inactive.
Consider `Cc1cnccn1`, for which the compound was called inactive in [4], in test [5], in test [3], in test [6], in test [7] and in test [8]. Also, the result in [9] and in test [10] was inactive.
As to `CCC(=O)OC(C)c1ccccc1` (stereo not given), the compound was classed as inactive in test [1], in test [2] and in test [3].
For `O=C(O)CCC(F)(F)C(F)(F)C(F)(F)C(F)(F)C(F)(F)C(F)(F)C(F)(F)F`, the outcome in test [1], in test [5], in test [6], in [7], in [8] and in [9] was inactive. In test [10], the outcome was inactive.
Consider `CCN=c1cc2oc3cc(NCC)c(C)cc3c(-c3ccccc3C(=O)OCC)c-2cc1C`, for which the compound was classed as inactive in [4], in test [5] and in [3].
In the case of `O=C1c2c(O)ccc(Nc3ccc(CCO)cc3)c2C(=O)c2c([N+](=O)[O-])ccc(O)c21`, the outcome in test [4], in test [5], in test [7] and in test [8] was inactive. In addition, the AC50 in [3] was 30 µM (active); in test [6], 4.35 µM (active); in test [9], 30.4 µM (active); in test [10], 10.6 µM (active).
Consider `C=CC(=O)OCC(F)(F)C(F)(F)C(F)(F)C(F)(F)C(F)(F)C(F)(F)C(F)(F)C(F)F`, for which the outcome in test [1], in test [5], in [6], in [7], in test [8] and in [9] was inactive. Also, the outcome in test [10] was inactive.
In the case of `Cc1ccc(O)cn1`, the call in test [4] and in [5] was inactive.
In the case of `F[Si-2](F)(F)(F)(F)F`, the compound was called inactive in test [4], in test [5] and in test [3].
Regarding `O=C(O)C(F)(F)C(F)(F)C(F)(F)OC(F)(F)F`, the compound was called inactive in [4], in test [5], in test [6], in [7], in test [8] and in test [9]. Also, the outcome in test [10] was inactive.
With `CN(C)C(C)(C)CO`, the result in test [4], in [5] and in test [3] was inactive.
As to `O=C(O)C(F)(F)C(F)(F)C(F)(F)OC(F)(C(F)(F)F)C(F)(F)F`, the compound was classed as inactive in [4], in [5], in test [6], in test [7], in test [8] and in test [9]. Further, the result in [10] was inactive.
Regarding `C#CC(O)CCC` (stereo not given), the result in test [1] and in [2] was inactive.
As for `COC(F)(C(F)F)C(F)(F)F` (stereo not given), the compound was called inactive in test [1], in test [5], in [3], in test [6], in test [7] and in test [8]. The outcome in test [9] and in test [10] was inactive.
For `O=C=Nc1cccc2c(N=C=O)cccc12`, the compound was called inactive in test [1], in test [3], in [6], in test [7], in test [8] and in test [10]. Further, in test [9], the AC50 is 0.502 µM (active).
Turning to `FC(F)(F)C(F)(F)C(F)(F)CC1CO1` (stereo not given), the outcome in test [4], in [5], in test [3], in test [6], in test [7] and in [8] was inactive. For the same compound, the result in [9] and in test [10] was inactive.
As to `O=C(O)CCC(F)(F)C(F)(F)C(F)(F)F`, the compound was called inactive in test [1], in test [5], in [6], in test [7], in test [8] and in test [9]. Moreover, the result in test [10] was inactive.
As for `Cc1ccc(O)c(-n2nc3ccccc3n2)c1`, the compound was classed as inactive in test [1], in test [5], in test [3], in [6], in test [7] and in test [8]. Moreover, the result in test [9] and in test [10] was inactive.
For `CO[Si](CCCOCC1CO1)(OC)OC` (stereo not given), the call in test [4], in test [5] and in test [2] was inactive.
Turning to `O=c1[nH]cccc1O`, the compound was classed as inactive in [1] and in [3].
For `CCN(CC)c1ccc(C=O)cc1`, the compound was called inactive in test [1], in test [3], in test [6], in [7], in test [8] and in [9]. Also, the outcome in test [10] was inactive.
Turning to `C=CC(=O)OCC(F)(F)C(F)(F)C(F)(F)COC(=O)C=C`, the compound was called inactive in test [4], in test [5] and in [3]. The half-maximal activity concentration (AC50) in [6] is 19.4 µM (active) and 32.1 µM (active); in [7], 23.2 µM (active) and 17.5 µM (active); in test [8], 39.6 µM (active) and 30 µM (active); in test [9], 30 µM (active) and 8.24 µM (active); in [10], 14 µM (active) and 12.3 µM (active).
Regarding `O=S(=O)(O)CCC(F)(F)C(F)(F)C(F)(F)C(F)(F)C(F)(F)C(F)(F)C(F)(F)C(F)(F)F`, the compound was classed as inactive in test [1], in test [5], in test [6], in [7], in test [8] and in test [9]. In addition, the result in test [10] was inactive.
As for `NC(=O)C(F)(F)C(F)(F)C(F)(F)C(F)(F)C(N)=O`, the outcome in [1], in test [3], in test [6], in [7], in test [8] and in [9] was inactive. Moreover, the result in test [10] was inactive.

(Values after PubChem BioAssay (EPA / NIEHS).)
